Data on 106 compounds can be found in ChEMBL document CHEMBL4513216, “Probing the Open Global Health Chemical Diversity Library for Multistage-Active Starting Points for Next-Generation Antimalarials” (ACS Infect Dis, 2020).

The structures appear in SMILES notation. Screen size: about 69,000 compounds; about 8,600 (12%) showed an effect of 50% or more. Many of the other results were omitted from the sample, so strong results are more common in it than they were.

This assay deals with Plasmodium berghei. The assay can be described thus: Screen against P. berghei liver stage (PbLuc), transformed with Luciferase, at 10uM. It is filed as functional, HepG2. The following applies: tested at 10 uM.
Take `Cc1cc(C(=O)N2C[C@H](C(C)C)[C@@H](N(C)C)C2)cs1`: the INHIBITION was 47.2%.

As to `CCc1ccc(C2CC(=O)Nc3cc(NS(C)(=O)=O)ccc32)o1` (stereo unspecified), the INHIBITION came to 85.3%.

For the compound `CN(Cc1ccccn1)C1CC2(CCN(Cc3ccccn3)CC2)C1`, the INHIBITION is recorded as 47.4%. Take `CC(Cc1cccnc1)Nc1ncnc2cccc(F)c12` (stereo unspecified): the INHIBITION was -3.43%. The figure for `CC[C@H]1N(CC2CCC2)CCC[C@]12CCC(=O)N2Cc1ccncc1` is 19.8%; for `CCN(CC)C(=O)CCc1c(C)nc2cc(O)nn2c1C` it is 34.7%.

Consider `Cc1ccc2c(n1)N(CCN(C)C)CCN(C(=O)c1cscn1)C2`, for which the INHIBITION is 38.1%. For the compound `CCOC(=O)CC(C)NC(=O)c1cn(Cc2ccccc2F)nn1` (stereo unspecified), the INHIBITION stood at -44.2%.

As to `O=c1cc(Cn2cncn2)nc2n1CCCN(CCN1CCCC1)C2`, the INHIBITION stood at 16.6%. The figure for `Cn1cc(C2CC(=O)NC23CCN(CC2CC2)CC3)cn1` (stereo unspecified) is 48.7%; for `Cc1nn(C)cc1C(C)Nc1ncnc2sccc12` (stereo unspecified) it is 27.5%; for `COCCN(Cc1ccccc1)C(=O)c1cnn(C)c1C` it is 81.5%. The figure for `Cc1cnc(N2CCN(C)CC2)nc1-c1ccnn1C` is 16.3%; for `CCn1cc(S(=O)(=O)NCc2ccnc(-n3ccnc3)c2)cn1` it is -0.85%; for `Cc1nn(C)cc1-c1cc(C(=O)N2CCc3ncc(Cl)cc3C2)on1` it is 7.15%. `Nc1nc2c(c(NC(=O)Nc3cccc(Cl)c3)n1)CCCC2`: the INHIBITION is given as 88.8%. With `Cc1nc(CN2CCN(C(C)c3nc(C(C)C)no3)CC2)oc1C` (stereo unspecified), the INHIBITION was determined as 6.7%. Consider `Cc1nc(C)c(CC(=O)Nc2nc(C)c(C)s2)c(=O)[nH]1`, for which the INHIBITION is reported as 21.1%. The figure for `Cn1cccc1C(=O)N1CC[C@H]2[C@H]1CCN2CC1CCOCC1` is 27.5%; for `COc1ccccc1NC(=O)CC(C)NCCc1sc(C)nc1C` (stereo unspecified) it is 71.3%; for `CC(C)Nc1nc(O)cc(C(C)n2ncc3ccccc3c2=O)n1` (stereo unspecified) it is 29.9%. The figure for `CN(C)CCN1CCC2(CCN(C(=O)c3cccnc3)CC2)C1=O` is -23.3%. The figure for `COCCN1C(=O)CCC12CCCN(C(=O)NC(C)C)CC2` (stereo unspecified) is 18.6%; for `c1cnc(-c2noc(C3CN(Cc4ccc5c(c4)CCO5)C3)n2)cn1` it is 58.5%. As for `CN(CCC#N)C(=O)C(C)(C)Oc1ccc(C(N)=O)cc1`, the INHIBITION came out at 25.3%. Consider `CN1CC[C@H]2[C@H](C[C@@H](Cn3cncn3)N2c2nccs2)C1`, for which the INHIBITION is listed as 69.7%. The figure for `O=C(C1CCOC1)N1C[C@H]2CN(Cc3ccncc3)C(=O)[C@H]2C1` (stereo partly specified) is -22.2%; for `N#Cc1cnn(-c2ccc(C(=O)N(C3CCCCC3)C3CC3)cc2)c1N` it is 17.5%. The figure for `COCCn1cc(NC(=O)N(CCC(N)=O)Cc2ccccc2)cn1` is -1.25%; for `Cc1cccc(NC(=O)N2CCCn3cnc(CN4CCCC4)c3C2)c1` it is 15.1%. The figure for `Cn1cc(-c2nc3c(cc2C(=O)O)CCN(C(=O)C2CC2)CC3)cn1` is -27.1%; for `COc1cccc(CN2CC(O)CN(C(=O)C3CCC3)CC2=O)c1OC` (stereo unspecified) it is 49.5%. For `CCSc1nc2ccccc2c(=O)n1OCC(=O)OC`, the INHIBITION was 60.8%. The figure for `O=C(NCc1ccccc1)c1nn(C2CCS(=O)(=O)C2)c2c1CCCC2` (stereo unspecified) is 20.1%; for `NCCc1cn(Cc2ccccn2)c2ccccc12` it is -18.2%. On to `Cc1ccccc1C(=O)N1C[C@@H]2OCCN(c3ncccn3)[C@@H]2C1`, for which the INHIBITION is listed as -2.35%. Under `Cc1ccc(OC2(C(=O)O)CCN(C(=O)CCc3ccco3)CC2)cc1` stands 31.4%.

In the case of `CN(C)CC(=O)N1CCOC2(CCCN(c3ncccc3F)C2)C1` (stereo unspecified), the INHIBITION is on record as 21.8%. As for `Cc1cc(NC(=O)NCc2cccnc2OC(C)C)no1`, the INHIBITION is 31.2%. For the compound `Cn1ccnc1C(=O)N1CCOC(Cc2ccccc2Cl)C1` (stereo unspecified), the INHIBITION is recorded as 41.2%. Under `O=C(CCc1nc(-c2ccccn2)no1)N1CCCC1c1ccsc1` (stereo unspecified) stands 7.08%.

Take `Cc1cc(N(C)C)nc(C2(C)CCCN2C(=O)c2ccn(C)n2)n1` (stereo unspecified): the INHIBITION is reported as 36.4%.

For `COc1ccccc1CC(=O)NS(=O)(=O)c1ccc(NC(C)=O)cc1`, the INHIBITION was -14%.

Take `COCCCN(Cc1cc(O)nc2ccccc12)C(=O)NC(C)C`: the INHIBITION was 33%.

For the compound `COc1cccc2cc(CNC(=O)N3CCS(=O)(=O)CC3)oc12`, the INHIBITION was 23.5%. Consider `CCCOc1cc(CNC(=O)Nc2ccccn2)ccn1`, for which the INHIBITION is recorded as 3.87%. The figure for `Cc1c(Cn2cc(Cl)c(N)n2)cnn1C` is 17.8%; for `Cc1nc(CN2C[C@@H]3CN(C(=O)NC(C)C)C[C@@H]3C2=O)cs1` it is 11.3%. Under `CO[C@@H]1CCN(Cc2nccs2)C[C@@H]1Cc1ccccc1` stands 62.5%; under `Cc1c[nH]c(C2CCCN(Cc3cccc(C(=O)O)c3)C2)n1` (stereo unspecified), 6.26%. For `CCCN1C[C@H](NC(=O)c2cc(C)no2)[C@@H](c2ccc(OC)cc2)C1`, the INHIBITION stood at 35.2%. Regarding `Cc1ccccc1C(=O)N1CCOCC1CN(C)C` (stereo unspecified), the INHIBITION is listed as 1.06%.

For the compound `CN(c1ncc(S(N)(=O)=O)s1)C1CCC1`, the INHIBITION is 52.2%.

Turning to `Cc1cc(C[C@@H]2COC[C@H]2NCc2ccc(C(F)(F)F)cc2)on1`, the INHIBITION is given as 31.6%. The figure for `O=C(CCc1nc2ccccc2[nH]1)N1CCCC(n2cccn2)C1` (stereo unspecified) is 40.75%; for `O=C(Cn1ccnc1)N1C[C@@H]2CC[C@H](Oc3ccccc3)[C@@H]2C1` it is 24.5%. The figure for `Cc1noc(C)c1-c1cc(CC2CCN(C(=O)c3cc[nH]n3)C2)ncn1` (stereo unspecified) is 21.9%; for `O=C([C@H]1C[C@H]2[C@H](CCN2Cc2cccs2)O1)N1CCOCC1` it is 24.8%; for `Cc1ccc(N2CCCC(NCc3cc(C)on3)C2)nn1` (stereo unspecified) it is 27.4%. In the case of `O=c1ccc(S(=O)(=O)N2CCCC2)cn1CC1CCCCO1` (stereo unspecified), the INHIBITION is recorded as -15%. The figure for `Cc1nc(C)n(CC2CCCN(Cc3cccnc3)C2)n1` (stereo unspecified) is -14.6%.

For the compound `CSCCC1c2nc[nH]c2CCN1Cc1cncn1C` (stereo unspecified), the INHIBITION was determined as 56.1%.

As for `CCn1ncc2c1C(COC)CN(c1ncc(F)cn1)C2` (stereo unspecified), the INHIBITION stood at -7.24%. `COCCN(C)C[C@@H]1CN(C(=O)c2cccc(Cl)c2)C[C@@H]1CO`: the INHIBITION turned out to be 10.7%. On to `c1nc(CN2CCC3(CC2)COCCN3CC2CC2)c[nH]1`, for which the INHIBITION is -2.17%.

On to `CCCC(=O)NC1CCCN(c2nc3ccccc3cc2CO)C1` (stereo unspecified), for which the INHIBITION is 7.19%. The figure for `CSCc1noc(CNC(=O)C2CCN(C(=O)C3CC3)CC2)n1` is 23%; for `O=C(O)c1cc(-c2cn[nH]c2)cc(S(=O)(=O)N2CCSCC2)c1` it is -4.927%. Turning to `Cc1cccc(CNC(Cc2ccsc2)c2nc(C)c(C)s2)n1` (stereo unspecified), the INHIBITION amounted to 91.6%. As for `Cc1cc(CNc2ccc3nc(C)sc3c2)no1`, the INHIBITION was found to be -4.33%. For `CS(=O)(=O)CCC(=O)Nc1cnn(-c2ccccc2Cl)c1`, the INHIBITION is 43.7%. The figure for `CNc1ccc(CC2CCCN(C(=O)c3c(C)noc3C)C2)nn1` (stereo unspecified) is 21.9%; for `O=C(CNc1cc(-n2cnnn2)ccc1F)Nc1cc(F)ccc1F` it is 46.6%; for `Cc1nc(NC(=O)OC(C)(C)C)sc1C#N` it is 53.4%.

Regarding `COc1ccc2cc(NC(=O)CCNc3nc(C)cc(C)n3)cnc2c1`, the INHIBITION was 73%. The figure for `COc1cc(N2C[C@H]3CCC[C@@H](CN4CCOCC4)[C@H]3C2)ncn1` is 73%; for `Cc1cc(N2CCC(NC(C)Cc3ccsc3)CC2)nc(C)n1` (stereo unspecified) it is 27.9%. Under `CCn1nc2c(cc1=O)CN(Cc1nc(-c3ccco3)no1)CC2` stands 35.9%. `CCOc1ccc(SCCS(=O)(=O)CC)cc1`: the INHIBITION came out at 3.84%. The figure for `CC(=O)N[C@@H]1CN(C2CCN(c3ccccc3F)CC2)C[C@H]1C(C)C` is 14.8%; for `Cc1csc2c(=O)n(CCSc3cnn[nH]3)cnc12` it is 18.5%; for `CCn1cnnc1CNC(=O)N1CCC(C)CC1` it is -13.5%. With `COc1cccc(OCCN2CC[C@@](O)(C3CCOCC3)[C@H](C)C2)c1`, the INHIBITION worked out at 49.3%.

Consider `CC(=O)CN1CCC2(CC1)c1ccccc1[C@@H](N1CCSCC1)[C@@H]2O`, for which the INHIBITION was found to be 22.3%.

As to `CCc1ncc(C(=O)N(C)C2Cc3ccccc3C2)cn1`, the INHIBITION is given as -98.6%. The figure for `Cc1nc(C)c(C(=O)NCCn2nc3ccccn3c2=O)s1` is 4.283%; for `O=C(c1cc(C2CC2)[nH]n1)N1CCN(Cc2ccccc2)CC1` it is -26.6%. With `Cc1ccccc1N1CCN(C(=O)c2cnc(C3CC3)nc2)C(C)C1` (stereo unspecified), the INHIBITION is recorded as 43%.

As for `Cc1cnc(N2CC[C@@H]3CN(Cc4ccncc4)CCO[C@@H]3C2)nc1`, the INHIBITION was found to be -15.3%. The figure for `Cc1ccccc1OCCCC(=O)NC(C)c1nnc2n1CCC2` (stereo unspecified) is -24.2%; for `Cc1noc([C@H]2C[C@H]3CN(C(=O)C4CCOCC4)CC[C@@H]3O2)n1` it is 59%.

As for `O=C(CCn1ncc2c(Cl)cccc21)NCCCO`, the INHIBITION was 49.9%. The figure for `CCCN1CCN(Cc2cn(CCC(N)=O)c3ccccc23)CC1` is 39.8%; for `CC(C)N1CCOC(c2cc(CCO)[nH]n2)C1` (stereo unspecified) it is 29.21%; for `CC(Cn1cccn1)NC(=O)N1CCN(Cc2ccncc2)CC1` (stereo unspecified) it is -4.94%. Under `CN(CCO)C[C@@H]1CN(C(=O)c2cccc(OC(F)F)c2)C[C@@H]1CO` stands 3.19%; under `N#Cc1ncn(Cc2c(F)cccc2Cl)n1`, 64.4%; under `COc1ccc(NC(=O)C2OC(c3cccs3)=NN2C(C)=O)cc1OC` (stereo unspecified), 14.5%. As to `CCCN1CCN(C(=O)CCn2nc(C(F)(F)F)c(Br)c2C)CC1`, the INHIBITION is 6.67%. Under `NC(=O)CNC(=O)c1cc(Cn2cnc3ccccc32)[nH]n1` stands -72.5%; under `CO[C@@H]1CN(c2ccccc2)S(=O)(=O)[C@@]12CCN(C(=O)N(C)C)C2`, 51.7%.

For `Cc1cc(-c2cnn(CCNC(=O)c3snnc3C)c2C2CC2)on1`, the INHIBITION was found to be 21.9%. In the case of `CC(C)Cc1nc(CN2CCc3onc(-c4cccc(F)c4)c3C2)no1`, the INHIBITION is reported as 82.5%. In the case of `COCc1nc(N2CC[C@H](N(C)C)C2)c2cnn(C)c2n1`, the INHIBITION was -15.8%. Consider `CCCC(C#N)NC(=O)c1cc(Br)c2c(c1)OCCO2` (stereo unspecified), for which the INHIBITION was found to be 60.5%. Under `O=C(Nc1cccc2c1CCCC2)c1cccc(CN2CC[C@H](O)C2)c1` stands 37.6%.
